The results in this text go back to PubChem BioAssay AID463173 (ICCB-Longwood Screening Facility, Harvard Medical School, 2010).

Among all 52,000 compounds or so, about 1,700 (3.3%) were called active. The list comes from a sample in which actives are over-represented; it also holds similar structures and randomly drawn compounds. Unmarked numbers belong to inactive results. Rule as the data show it: active = survival mostly below about 52% (no sharp cut-off); inactive = mostly above about 56%.

This experiment relates to Wild type. Kind of experiment: S. aureus survival, RN4220 and DeltatarO strains – OD600, teichoic acid synthesis inhibitors, primary screen (AID 463173). Particulars: S. aureus RN4220 wild type/DeltatarO growth, OD600, 18 h, stronger effect = lower value, screened at 18.75 µg/mL (by protocol).
As to `CSc1ccc(-c2nc3ncccn3c2Nc2ccc(C)c(C)c2)cc1`, the survival was 60%. In the case of `Cc1nc2c(-c3ccc(F)cc3)c(C)nn2c(C)c1CCC(=O)N1CCN(c2ccccc2)CC1` it was 75%; in that of `CCOc1ccc(CNCCSc2nnnn2C)cc1OC`, 72%; in that of `Cc1nn(C(C)(C)C)c(OC(=O)C(C)(C)C)c1Sc1ccccc1`, -9% (active).

For the compound `O=S(=O)(Nc1cccc(-c2ccc(N3CCCCC3)nn2)c1)c1cccc(F)c1`, the survival was 119%. As for `CCOC(=O)C1CCN(C(=O)c2ccc(C)cc2)CC1`, the survival was 93%. In the case of `CCCOC(=O)c1ccc(Nc2c(C(=O)OCC)cnc3c(C)cc(Cl)cc23)cc1` it was 4% (active); in that of `COc1ccc(OC)c(Nc2ncnc3c2cnn3-c2cccc(Cl)c2)c1`, 64%. With `CC1=C(C(=O)Nc2cc(Cl)ccc2C)C(c2sccc2C)n2ncnc2N1` (centres undefined), the survival was 47%.

Consider `O=C1c2[nH]nc(-c3ccccc3O)c2C(c2ccc(F)cc2)N1CCO` (centres undefined), for which the survival is 81%.

As to `CC(C)(C)C(=O)Nc1ccc2nc(SCCOc3ccccc3Cl)sc2c1`, the survival was 99%. Turning to `CCc1ccc(OCCCn2c(-c3ccc(Cl)cc3)nc3ccccc3c2=O)cc1`, the survival was 52%. Regarding `CCC(CC)N1CCN(S(=O)(=O)c2ccc(NC(C)=O)cc2)CC1`, the survival is 113%.

As to `O=C(NCc1ccco1)c1ccc2c(c1)N(Cc1ccc(Cl)cc1)C(=O)c1ccccc1S2=O` (centres undefined), the survival is 165%. As for `O=C(NCc1ccccc1)c1ccc(NC(=O)c2nsc3ccccc23)cc1`, the figure is 55%. For `O=C(Nc1ccc(Cl)cc1)C1CCN(S(=O)(=O)c2ccc(Br)s2)CC1`, the survival is 60%. On to `COc1ccc(CNC(=O)c2nc(S(=O)(=O)Cc3ccccc3)ncc2Cl)cc1`, for which the survival was 34%.

Turning to `COc1ccccc1NC(=O)CCCc1nnc2n(C)c(=O)c3sccc3n12`, the survival was 97%. With `CC1=C(C#N)C(NC(=O)c2ccccc2Cl)(C(F)(F)F)C(=O)N1` (centres undefined), the survival was 139%. Regarding `COC(=O)c1ccc(NC(=O)CC2C(=O)N(c3ccccc3)C(=O)N2Cc2ccc(F)cc2)cc1` (centres undefined), the survival is 14% (active). Consider `Cc1nn(C)c2c1c(-c1ccccc1)cc(=O)n2Cc1ccccc1F`, for which the survival was 120%. As for `COc1ccccc1C(=O)Nc1nnc(SCc2cc(=O)c3ccccc3[nH]2)s1`, the survival was 72%. As for `COc1cccc(NC(=O)Cn2c(=O)n(CCc3cccc(C)c3)c(=O)c3ccccc32)c1`, the survival was 82%.

Take `CCOC(=O)Cn1c(=O)sc2ccccc21`: the survival is 116%. In the case of `COc1ccc(-c2nc3ccccc3n3c(-c4cccc(C)c4)c4c(=O)n(C)c(=O)n(C)c4c23)cc1OC`, the survival was 77%. With `CCOc1ccc(CN2CCN(Cc3ccc4c(c3)c3ccccc3n4CC)CC2)cc1`, the survival was -1% (active).

Consider `Cc1ccc(N2C(=O)CS(=O)(=O)C23C(=O)N(Cc2cccc(F)c2)c2ccccc23)cc1Cl` (centres undefined), for which the survival was 75%.

Take `Cc1ccc(C)c(N2CCN(c3nc4ccccc4c4nc(-c5cccnc5)nn34)CC2)c1`: the survival is 82%. Turning to `CCNC(=O)c1ccc(CSc2nc3cccnc3n2Cc2ccc(OC)cc2)cc1`, the survival is -3% (active). For the compound `Cc1nnc(NC(=O)CCCN2C(=O)/C(=C/c3cccs3)SC2=S)s1`, the survival was 107%. In the case of `O=C(NCc1ccccc1Cl)c1ccc(CSCc2cccc(F)c2)o1` it was -1% (active).

Turning to `COc1ccc(C(=O)NCC(c2cccs2)S(=O)(=O)c2ccc(C)cc2)cc1` (centres undefined), the survival was 143%. With `CCOc1ccccc1NC(=O)CN1C(=O)C(=O)c2ccccc21`, the survival was 115%. With `Cc1nc2sc(C(=O)NCc3ccc(Cl)cc3)c(NC(=O)c3ccccc3)c2c(C)c1C`, the survival was 86%. In the case of `O=C(O)c1ccc2c(c1)C(=O)NC2=O` it was 113%. As to `COCCNC(=O)CCCn1c(SCC(=O)Nc2ccc(F)cc2)nc2c(sc3ccccc32)c1=O`, the survival is 103%.

For `COc1ccc(CCNC(=O)CCc2c(C)c3cc4c(C)coc4c(C)c3oc2=O)cc1OC`, the survival is 105%.

With `COc1ccc(-c2cn3c(n2)sc2cc(C(=O)Nc4cc(OC)cc(OC)c4)ccc23)cc1`, the survival is 98%. Regarding `CCc1ccc2occ(CC(=O)Nc3c(C(=O)c4ccccc4)oc4ccccc34)c2c1`, the survival is 104%. In the case of `COc1cccc(Cn2c(SCC(=O)N(C)c3ccccc3)nc3ccccc32)c1` it was -6% (active); in that of `Cc1cc(C)cc(-n2ccn(CC(=O)Nc3ccccc3F)c(=O)c2=O)c1`, 82%. As to `Cc1c(C(=O)OCc2ccccc2)[nH]c2c1C(=O)CC(c1ccc(Cl)cc1)C2` (centres undefined), the survival is 99%. As for `O=C(Nc1nnc(S(=O)(=O)N2CCCc3ccccc32)s1)c1ccc(Cl)cc1`, the survival was 19%. As to `Cc1cn2c(=O)cc(COC(=O)c3cccc(NC(=O)C(C)Oc4ccccc4)c3)nc2s1` (centres undefined), the survival is 69%.

In the case of `CC(=O)Nc1ccc(NC(=O)C(Cc2ccccc2)N2Cc3ccccc3C2=O)cc1` (centres undefined), the survival is 72%. Turning to `Cc1ccc(CN2C(=O)CN(C3CCCCCC3)C(=O)C2c2ccc(F)cc2)cc1` (centres undefined), the survival is 1% (active).

As to `Cc1ccc(CSc2nc3ccncc3n2Cc2nc(-c3ccccc3C)oc2C)cc1`, the survival was 0% (active). With `Cc1nc(N2CCOCC2)c2c(C(=O)Nc3cccc(C(F)(F)F)c3)c(C)oc2n1`, the survival was 78%.

As for `CCOc1ccc(NC(=O)CCc2c(C)nc3cc(-c4ccccc4OC)nn3c2C)cc1`, the survival is 76%.

Regarding `COC(=O)c1cc2sc(C)cc2n1Cc1cccc(OC)c1`, the survival is 0% (active). On to `Cc1ccc(C)c(N2CCN(c3nc4ccccc4n4c(C)nnc34)CC2)c1`, for which the survival was 87%. Turning to `O=C(NCCn1cc(SCc2cccc(F)c2)c2ccccc21)c1cccc(C(F)(F)F)c1`, the survival was 8% (active). On to `Cc1nc(-c2ccc(C)c(S(=O)(=O)N3CCC(C(=O)Nc4ccc(Cl)cc4)CC3)c2)no1`, for which the survival was 121%.

With `COc1ccc(-c2ccc(/C=N/NC(N)=O)o2)cc1`, the survival was 114%. With `CCOC(=O)c1cnc2c(C)cc(C)cc2c1Nc1ccccc1OCC`, the survival is -1% (active). In the case of `COc1ccc(N2CC3=C(C2=O)C(c2ccc(Br)cc2)NC(=O)N3C)cc1` (centres undefined) it was 156%; in that of `CCOC(=O)C(Cc1ccccc1)N1C(=O)c2ccccc2C1=O` (centres undefined), 104%; in that of `CCCCC(=O)OCc1cc(=O)n2nc(C3CC3)sc2n1`, 135%.

In the case of `O=C(NCc1ccncc1)C1CCN(S(=O)(=O)c2ccccc2)CC1`, the survival was 109%. In the case of `CCOc1ccc(N(CC)C(=O)Cn2cnc3sc(C)c(S(=O)(=O)N4CCN(c5ncccn5)CC4)c3c2=O)cc1` it was 78%; in that of `COc1ccc(CNC(=O)CSc2n[nH]c(-c3ccc(F)cc3)n2)cc1`, 120%; in that of `CN1CCc2c(sc3c2C(=O)NC(c2ccc(OC(=O)c4ccc(Cl)cc4)cc2)N3)C1` (centres undefined), 75%.

On to `COc1cc(OC)c(C2Nc3c(C)cccc3-c3cc(C)nn32)cc1OC` (centres undefined), for which the survival is 142%. As for `COc1ccc(C(CC(=O)Nc2cc(Cl)c(OC)cc2OC)N2Cc3ccccc3C2=O)cc1` (centres undefined), the figure is -3% (active).

Consider `CC(C)NC(=O)C1CCCCC1C(=O)O` (centres undefined), for which the survival is 88%. As to `Cc1cc(-c2nc3ccccc3s2)ccc1NC(=O)c1cc(Cl)ccc1Cl`, the survival was 92%.

On to `COC(=O)c1ccc(NC(=O)CCn2cccn2)cc1`, for which the survival is 88%.

Turning to `Cc1cccc(NC(=O)C(Cc2ccccc2)n2cccc2)c1C` (centres undefined), the survival is 84%.

Regarding `COc1cccc(N2CC(NC(=O)c3ccco3)CC2=O)c1` (centres undefined), the survival is 10% (active). With `CCOC(=O)c1noc2ncn(CC(=O)Nc3ccc(C)c(F)c3)c(=O)c12`, the survival was 72%. As for `Cc1ccccc1-c1nnc(SCC(=O)N2CCCc3ccccc32)o1`, the figure is 15% (active); as for `COc1ccc(Cl)cc1NC(=O)c1cc2nc(-c3ccc4c(c3)OCO4)cc(C(F)(F)F)n2n1`, 65%. `O=C(Cn1ccc2cc(S(=O)(=O)N3CCCCC3)ccc21)NCc1cccc(Cl)c1`: the survival is 128%.

Take `CCc1nc2c(cnn2-c2ccc(C)cc2)c(=O)n1Cc1ccccc1`: the survival was 22%. Take `CC(C)Cc1nn2c(=O)cc(COC(=O)c3ccc(NC(=O)c4cccs4)cc3)nc2s1`: the survival is 127%.

As for `Cc1cccc(NC(=O)N2CCC(CN3CCc4ccccc4C3)CC2)c1C`, the survival is -4% (active).

As to `COc1ccc(C(=O)/C=C/c2cn(CC(O)CN3CCc4ccccc43)c3ccccc23)cc1OC` (centres undefined), the survival is 87%.

On to `Cc1cccc(Nc2nc(-c3ccccc3)c3cc(C)ccc3n2)c1`, for which the survival is 11% (active). Turning to `CCCNC(=O)c1ccc2nc(CCc3ccccc3)oc2c1`, the survival is 73%. As to `O=C(CCc1ccccc1)Nc1ccccc1`, the survival was 105%. Take `CCCn1c(=O)n(-c2ccccc2)c(=O)c2sc3ccccc3c21`: the survival is 93%.

For the compound `COc1ccc(C(=O)N2c3ccc(C)cc3C(C)(c3ccccc3)CC2(C)C)cc1` (centres undefined), the survival is 45%. On to `Cc1ccc(-n2ncc(C(=O)NCc3ccccn3)c2C2CCN(C(=O)OC(C)(C)C)CC2)c(C)c1`, for which the survival was 45%.

As to `Cc1ccc(-c2nc3ncccc3o2)cc1NC(=O)c1ccc(-c2ccc(Cl)cc2)o1`, the survival is 73%.

As for `COc1ccc(C(=O)c2c(N)c(C(=O)Nc3cccc(OC)c3)c3ccccn23)cc1`, the survival was 95%. Take `Cc1ccccc1CN1CCc2nc(N3CCN(c4ccccn4)CC3)ncc2C1`: the survival was 71%. As for `CC1CCCN(CCCNC(=O)c2cc(Sc3ccc(F)cc3)nc3ccccc23)C1` (centres undefined), the figure is 14% (active). Turning to `O=C(NCCc1ccccc1)c1ccc2c(c1)N(Cc1ccc(F)cc1)C(=O)CS2`, the survival is 88%. Take `COc1cc(C(=O)Nc2ccc3nc(SCc4ccc(C)cc4)sc3c2)cc(OC)c1OC`: the survival was 113%.
